According to the supplement of paper PMC10849652:
About 7,900 targets were measured; listed, in parts, are those with a hit and a random draw of the rest. About 0.6% of all pairs of compound and target were hits. Unmarked numbers belong to inactive results.

Columns and labels:
Assay in all cases: log2 fold change, soluble protein after heating vs DMSO (PISA); higher = thermal stabilisation; K562 cells, 10 uM, 30 min; active = over 0.2 and 3.5 SD of the protein, either way, in both replicates (recomputed)
[1] = compound: CC1=C(C=C(C=C1)NC(=O)C2=CC(=CC=C2)C(C)(C)C#N)NC3=CC4=C(C=C3)N=CN(C4=O)C
Method in brief: (§1)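 For each measurement, 10 μM compound was applied for 30 min to K562 cells at 2×10^6 cells/mL. Aliquots were heated for 3 min across 48°C-58°C, pooled, and extracted in PBS with 0.5% NP-40 at 4°C; the supernatant after 21,000xg for 90 min was soluble protein. This was quantified by TMTpro 16plex LC-MS/MS with channel sums equalised, and thermal stability was reported relative to control samples from duplicates, on a log2 fold-change scale.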

[2] = compound: CC1=C(C=C(C=C1)NC(=O)C2=CC(=CC=C2)N(C)C)NC(=O)C3=CC=C(C=C3)O
Method in brief: as §1

[3] = compound: CC1=CC=C(C=C1)SC2=C3C=C(SC3=CN=C2)C(=O)N
Method in brief: as §1

[4] = compound: CC1=NC(=CC=C1)C2=C(N=C(N2)C(C)(C)C)C3=CC4=NC=CN=C4C=C3
Method in brief: as §1

[5] = compound: CCCCN(Cc1ccc(C(=O)NO)cc1)C(=O)Nc1ccccc1 [Nexturastat A]
Method in brief: as §1

[6] = compound: CCCS(=O)(=O)Nc1ccc(F)c(C(=O)c2c[nH]c3ncc(-c4ccc(Cl)cc4)cc23)c1F [vemurafenib]
Method in brief: as §1

[7] = compound: CCCS(=O)(=O)Nc1ccc(F)c(C(=O)c2c[nH]c3ncc(Cl)cc23)c1F
Method in brief: as §1

[8] = compound: CCCc1cc(C)[nH]c(=O)c1CNC(=O)c1cc(-c2ccnc(N3CCN(C)CC3)c2)cc2c1cnn2C(C)C
Method in brief: as §1

[9] = compound: CCN(CC)Cc1ccc2cc(COC(=O)Nc3ccc(C(=O)NO)cc3)ccc2c1 [givinostat]
Method in brief: as §1

[10] = compound: CCN(CCCOc1ccc2c(Nc3cc(CC(=O)Nc4cccc(F)c4)[nH]n3)ncnc2c1)CCOP(=O)(O)O [barasertib]
Method in brief: as §1

Sequence of UniProt Q96G28 (Q96G28 whole entry, looked up): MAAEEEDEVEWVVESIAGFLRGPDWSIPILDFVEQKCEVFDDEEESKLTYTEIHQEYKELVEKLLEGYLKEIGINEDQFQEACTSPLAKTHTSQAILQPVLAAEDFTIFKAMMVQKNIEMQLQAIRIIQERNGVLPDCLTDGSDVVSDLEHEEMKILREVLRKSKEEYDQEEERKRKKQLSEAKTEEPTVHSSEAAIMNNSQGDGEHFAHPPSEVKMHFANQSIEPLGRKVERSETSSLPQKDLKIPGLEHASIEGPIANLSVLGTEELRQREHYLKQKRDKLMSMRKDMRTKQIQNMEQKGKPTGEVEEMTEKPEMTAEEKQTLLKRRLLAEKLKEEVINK
Sequence of UniProt P16152 (P16152 whole entry, looked up): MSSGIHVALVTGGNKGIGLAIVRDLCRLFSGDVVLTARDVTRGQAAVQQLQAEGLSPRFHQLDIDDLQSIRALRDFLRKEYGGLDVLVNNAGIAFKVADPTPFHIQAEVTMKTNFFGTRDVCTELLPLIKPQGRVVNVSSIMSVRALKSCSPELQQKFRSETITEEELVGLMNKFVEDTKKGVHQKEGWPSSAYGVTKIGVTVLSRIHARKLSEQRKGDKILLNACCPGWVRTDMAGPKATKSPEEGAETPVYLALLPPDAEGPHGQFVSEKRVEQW
Sequence of UniProt P49336 (P49336 whole entry, looked up): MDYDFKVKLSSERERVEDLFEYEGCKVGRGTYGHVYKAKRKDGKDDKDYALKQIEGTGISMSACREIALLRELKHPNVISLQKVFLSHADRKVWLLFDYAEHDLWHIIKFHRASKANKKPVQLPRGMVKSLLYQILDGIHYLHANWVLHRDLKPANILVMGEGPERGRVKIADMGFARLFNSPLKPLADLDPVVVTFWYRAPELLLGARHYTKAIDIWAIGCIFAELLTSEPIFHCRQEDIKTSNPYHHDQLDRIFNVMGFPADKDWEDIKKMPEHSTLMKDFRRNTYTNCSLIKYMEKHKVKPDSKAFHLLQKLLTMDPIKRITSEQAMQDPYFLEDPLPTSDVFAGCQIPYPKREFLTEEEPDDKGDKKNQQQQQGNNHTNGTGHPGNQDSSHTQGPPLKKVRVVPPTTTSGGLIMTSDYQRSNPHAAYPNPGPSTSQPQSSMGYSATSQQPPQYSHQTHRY
Sequence of UniProt P48509 (P48509 whole entry, looked up): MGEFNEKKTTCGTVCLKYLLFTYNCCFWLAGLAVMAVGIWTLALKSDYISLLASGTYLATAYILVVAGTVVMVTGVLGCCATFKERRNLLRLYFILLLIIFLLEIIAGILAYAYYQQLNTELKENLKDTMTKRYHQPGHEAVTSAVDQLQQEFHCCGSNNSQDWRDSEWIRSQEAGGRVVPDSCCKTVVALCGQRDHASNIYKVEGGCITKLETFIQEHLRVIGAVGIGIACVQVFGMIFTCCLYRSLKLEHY
Sequence of UniProt P50750 (P50750 whole entry, looked up): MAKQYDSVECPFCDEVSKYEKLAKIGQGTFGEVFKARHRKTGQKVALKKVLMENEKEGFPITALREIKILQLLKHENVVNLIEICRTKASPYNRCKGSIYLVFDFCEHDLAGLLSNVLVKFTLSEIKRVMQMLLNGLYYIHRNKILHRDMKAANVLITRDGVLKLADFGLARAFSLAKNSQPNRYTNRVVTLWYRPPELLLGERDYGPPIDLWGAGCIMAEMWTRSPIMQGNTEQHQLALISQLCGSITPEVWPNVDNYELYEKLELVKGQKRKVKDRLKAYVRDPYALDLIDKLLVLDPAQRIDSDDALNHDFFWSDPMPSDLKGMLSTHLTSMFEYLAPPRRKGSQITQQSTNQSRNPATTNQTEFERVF
Sequence of UniProt P21964 (P21964 whole entry, looked up): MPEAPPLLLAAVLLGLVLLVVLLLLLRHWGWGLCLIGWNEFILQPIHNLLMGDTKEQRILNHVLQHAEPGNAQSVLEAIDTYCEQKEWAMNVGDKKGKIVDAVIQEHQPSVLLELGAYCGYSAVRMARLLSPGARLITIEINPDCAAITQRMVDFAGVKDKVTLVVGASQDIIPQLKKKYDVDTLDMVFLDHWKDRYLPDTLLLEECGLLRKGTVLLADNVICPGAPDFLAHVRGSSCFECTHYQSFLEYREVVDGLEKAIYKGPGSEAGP
Sequence of UniProt P27708 (P27708 whole entry, looked up): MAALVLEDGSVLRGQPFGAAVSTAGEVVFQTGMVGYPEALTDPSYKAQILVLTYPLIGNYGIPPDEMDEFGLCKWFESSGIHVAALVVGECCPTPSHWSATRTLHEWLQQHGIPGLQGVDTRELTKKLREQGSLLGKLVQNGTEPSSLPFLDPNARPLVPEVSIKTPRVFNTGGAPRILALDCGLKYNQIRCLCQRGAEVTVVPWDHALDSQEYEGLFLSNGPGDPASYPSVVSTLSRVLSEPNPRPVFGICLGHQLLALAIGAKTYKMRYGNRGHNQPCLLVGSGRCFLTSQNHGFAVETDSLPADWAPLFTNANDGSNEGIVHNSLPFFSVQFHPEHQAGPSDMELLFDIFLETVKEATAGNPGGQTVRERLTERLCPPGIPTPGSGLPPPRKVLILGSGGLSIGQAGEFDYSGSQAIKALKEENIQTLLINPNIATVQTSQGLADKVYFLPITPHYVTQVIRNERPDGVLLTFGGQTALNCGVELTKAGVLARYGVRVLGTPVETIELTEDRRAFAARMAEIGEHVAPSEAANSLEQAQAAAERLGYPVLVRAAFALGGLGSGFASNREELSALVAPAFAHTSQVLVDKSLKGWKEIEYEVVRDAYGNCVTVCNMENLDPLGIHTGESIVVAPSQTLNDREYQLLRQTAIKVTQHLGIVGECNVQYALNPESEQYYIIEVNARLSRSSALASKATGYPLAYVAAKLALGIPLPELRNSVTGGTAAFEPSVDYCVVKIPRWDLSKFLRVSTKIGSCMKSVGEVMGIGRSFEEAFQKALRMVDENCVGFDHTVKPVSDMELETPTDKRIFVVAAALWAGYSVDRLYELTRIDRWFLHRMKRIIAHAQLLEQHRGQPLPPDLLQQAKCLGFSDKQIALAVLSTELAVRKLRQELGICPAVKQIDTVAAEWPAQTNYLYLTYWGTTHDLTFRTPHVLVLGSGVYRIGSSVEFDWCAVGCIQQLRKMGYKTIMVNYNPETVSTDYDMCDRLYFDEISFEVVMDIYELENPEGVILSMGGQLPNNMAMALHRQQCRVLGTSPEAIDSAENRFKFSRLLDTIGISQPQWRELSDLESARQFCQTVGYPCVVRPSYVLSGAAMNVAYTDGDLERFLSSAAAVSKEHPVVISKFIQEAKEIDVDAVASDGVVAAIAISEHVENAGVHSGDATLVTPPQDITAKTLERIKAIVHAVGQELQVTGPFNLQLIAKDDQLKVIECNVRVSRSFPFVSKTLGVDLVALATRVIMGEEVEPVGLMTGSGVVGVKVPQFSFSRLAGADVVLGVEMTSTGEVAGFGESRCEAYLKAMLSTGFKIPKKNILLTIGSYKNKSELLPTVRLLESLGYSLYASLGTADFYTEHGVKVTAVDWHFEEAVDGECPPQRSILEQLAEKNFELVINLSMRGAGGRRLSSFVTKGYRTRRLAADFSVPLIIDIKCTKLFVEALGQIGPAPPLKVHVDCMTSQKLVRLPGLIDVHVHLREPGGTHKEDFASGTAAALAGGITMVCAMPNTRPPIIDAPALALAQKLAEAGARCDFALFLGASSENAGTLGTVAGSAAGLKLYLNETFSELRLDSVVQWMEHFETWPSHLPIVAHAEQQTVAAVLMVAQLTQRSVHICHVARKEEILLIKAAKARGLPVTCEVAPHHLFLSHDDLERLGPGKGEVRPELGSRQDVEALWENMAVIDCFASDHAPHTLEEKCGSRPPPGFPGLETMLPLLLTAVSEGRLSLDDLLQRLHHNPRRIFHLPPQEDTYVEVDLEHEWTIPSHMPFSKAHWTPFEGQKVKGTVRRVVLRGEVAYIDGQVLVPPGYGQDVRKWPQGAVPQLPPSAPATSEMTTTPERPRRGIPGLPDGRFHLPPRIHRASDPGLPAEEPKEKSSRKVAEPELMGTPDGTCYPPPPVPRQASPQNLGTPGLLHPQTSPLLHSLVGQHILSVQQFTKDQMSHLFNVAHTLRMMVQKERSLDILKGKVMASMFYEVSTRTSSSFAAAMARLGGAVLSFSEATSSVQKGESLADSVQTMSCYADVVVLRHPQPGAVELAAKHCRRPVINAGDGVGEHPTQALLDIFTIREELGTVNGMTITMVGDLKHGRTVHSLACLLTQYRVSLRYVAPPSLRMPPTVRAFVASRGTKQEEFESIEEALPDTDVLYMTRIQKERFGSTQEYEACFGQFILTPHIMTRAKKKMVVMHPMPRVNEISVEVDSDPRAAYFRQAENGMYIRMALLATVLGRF
Sequence of UniProt Q8IUI8 (Q8IUI8 whole entry, looked up): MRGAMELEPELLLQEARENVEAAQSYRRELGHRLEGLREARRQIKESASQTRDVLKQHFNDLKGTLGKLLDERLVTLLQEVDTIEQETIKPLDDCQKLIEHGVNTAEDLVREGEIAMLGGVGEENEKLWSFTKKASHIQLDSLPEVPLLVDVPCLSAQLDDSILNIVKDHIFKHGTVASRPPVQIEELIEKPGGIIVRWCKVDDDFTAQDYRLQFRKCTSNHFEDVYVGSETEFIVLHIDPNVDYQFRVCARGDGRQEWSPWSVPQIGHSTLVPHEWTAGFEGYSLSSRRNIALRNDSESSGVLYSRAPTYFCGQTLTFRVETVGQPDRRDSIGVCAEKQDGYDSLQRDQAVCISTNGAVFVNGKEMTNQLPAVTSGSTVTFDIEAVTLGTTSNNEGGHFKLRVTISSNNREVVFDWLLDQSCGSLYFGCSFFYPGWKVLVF
Sequence of UniProt Q00535 (Q00535 whole entry, looked up): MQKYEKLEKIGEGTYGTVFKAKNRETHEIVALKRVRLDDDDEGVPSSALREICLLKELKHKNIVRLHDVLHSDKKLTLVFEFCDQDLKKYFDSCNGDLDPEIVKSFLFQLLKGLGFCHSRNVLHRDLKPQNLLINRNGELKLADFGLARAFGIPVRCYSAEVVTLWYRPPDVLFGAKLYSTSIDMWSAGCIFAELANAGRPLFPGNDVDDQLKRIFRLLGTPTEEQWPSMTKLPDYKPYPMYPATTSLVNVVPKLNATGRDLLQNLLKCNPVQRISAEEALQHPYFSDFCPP

| Target | log2 fold change [1] | log2 fold change [2] | log2 fold change [3] | log2 fold change [4] | log2 fold change [5] | log2 fold change [6] | log2 fold change [7] | log2 fold change [8] | log2 fold change [9] | log2 fold change [10] |
| --- | --- | --- | --- | --- | --- | --- | --- | --- | --- | --- |
| CD151 (UniProt P48509) | -0.125 | -0.057 | -0.002 | 0.027 | -0.159 | -0.103 | 0 | -0.21 | 0.018 | -0.052 |
| CAD (UniProt P27708) | -0.047 | -0.009 | 0.027 | 0.012 | 0 | -0.041 | -0.018 | -0.078 | 0.008 | 0.002 |
| CDK8 (UniProt P49336) | 0.002 | -0.005 | 0.322 | 0.064 | -0.125 | 0.041 | 0.044 | -0.081 | 0.02 | -0.343 |
| CPT1A (UniProt P50416) | 0.069 | -0.077 | -0.054 | -0.114 | 0.083 | 0.11 | 0.022 | 0.09 | 0.048 | 0.01 |
| CLCN3 (UniProt P51790) | -0.03 | 0.046 | 0.015 | 0.034 | -0.313 (active) | 0.014 | 0.009 | -0.107 | 0.02 | 0.053 |
| CDK5 (UniProt Q00535) | -0.053 | -0.009 | 0.001 | -0.008 | -0.002 | 0.031 | 0.058 | 0.078 | 0.003 |  |
| CDK9 isoform 2 (UniProt P50750) | 0.053 | -0.067 | -0.001 | -0.084 | 0.155 | -0.052 | 0.024 | 0.036 | 0.014 | 0.002 |
| CD63 (UniProt P08962) | -0.007 | 0.056 | 0.004 | 0.009 | -0.072 | 0.064 | -0.007 | -0.125 | 0.096 | -0.025 |
| COMT (UniProt P21964) | 0.14 | 0.009 | -0.012 | 0.019 | 0.036 | 0.011 | 0.002 | 0.005 | 0.144 | -0.006 |
| CBR1 (UniProt P16152) | 0.006 | -0.023 | 0.005 | 0.038 | -0.032 | -0.001 | 0.074 | 0.051 | 0.005 | 0.025 |
| CRLF3 (UniProt Q8IUI8) | 0.05 | -0.015 | 0.03 | -0.071 | 0.005 | 0.057 | 0.044 | 0.025 | 0.065 | 0.073 |
| CFAP36 isoform 2 (UniProt Q96G28) | 0.005 | 0.024 | 0.054 | 0.066 | 0.023 | -0.041 | 0.012 | -0.061 | -0.003 | 0.03 |
| CIT isoform 4 (UniProt O14578) | -0.105 | 0.017 | -0.003 | -0.032 | -0.02 | -0.012 | 0.01 | 0.002 | 0.033 | 0.047 |
| CSNK2B (UniProt P67870) | -0.019 | 0.021 | -0.032 | 0.066 | -0.021 | 0.026 | 0.016 | -0.034 | -0.03 | -0.008 |
| CIR1 (UniProt Q86X95) | -0.04 | -0.38 | 0.047 | -0.018 | 0.199 | -0.156 | -0.129 | 0.047 | -0.015 | -0.105 |
